# Source: PubChem BioAssay (NCATS)
# “And” between values parts separate entries of the source, which are not always exact repeats. Equal entries are not always repeated. Results filed as inconclusive are left out. Some structures have more than one record in an assay (separate samples or runs), and their calls can disagree. The source made the active and inactive calls. Unless noted, calls follow the shape of the dose curve; as a rule, active = well fitted curve in the direction sought with a large enough effect; inconclusive = small, poorly fitted or top-dose-only effect, or another doubt; inactive = no such curve, though single readings can be large; an effect the other way counts as inactive or inconclusive.
# Key:
# [1] = qHTS Assay for Identifying Gametocytocidal Compounds (AID 743244); also: potency is read from the fitted curve at half-maximal effect;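 as to max response: % is scaled to controls: 0 for no effect and ±100 for the full control effect; actives lower the fluorescent signal which means gametocytes are killed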; conditions: P. falciparum 3D7 stage III-V gametocytes, alamarBlue, 72 h; max response: stronger effect = lower value
# Procedure, shortened: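 3D7 gametocytes, stages III–V, 20,000/well; cpd 72 h, 37 °C/5% CO2; + alamarBlue 24 h; fluor. Ex 525/Em 598.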
# [2] = qHTS assay for cell viability of HEK293 cells (AID 743288); conditions: ATP luminescence (CellTiter-Glo), 18 h, stronger effect = lower value; also: % is scaled to controls: 0 for no effect and ±100 for the full control effect; nearly all actives have a fitted effect of over 50% in size
# Procedure, shortened: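 ATP luminescence (CellTiter-Glo) reports metabolically competent cell number after parental HEK293 cells, 2,000/well, were treated with DMSO-dissolved compounds for 18 h at 37 C; reagent incubation 30 min, room temperature.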
# [3] = qHTS assay for cell viability of the p53RE-bla HCT-116 cell line (AID 743292); also: nearly all actives have a fitted effect of over 55% in size; also: potency is read from the fitted curve at half-maximal effect
# Procedure, shortened: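 CellSensor p53RE-bla HCT-116 cells (4,000/well) pre-incubated 5 h at 37 C, then exposed to compounds in DMSO for 16 h at 37 C. Viability read as ATP content by CellTiter-Glo luminescence after 30 min at room temperature.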
# [4] = qHTS profiling for inhibitors of Plasmodium falciparum (3D7) proliferation (AID 743322; call rule not given here;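 also: infected erythrocytes exposed to compound for 72 h before lysis; 100% = DMSO vehicle wells and 0% = 0.29 µM artemisinin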); conditions: P. falciparum 3D7 proliferation; at 28.7 µM (top of the series) unless noted
# Procedure, shortened: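 Parasite DNA was quantified by SYBR Green I fluorescence (ex 485, em 535 nm) after overnight lysis in saponin/Triton buffer at room temperature. Cultures at 0.3% parasitemia and 2.5% hematocrit were first exposed to compound for 72 h at 37 C; signals were normalised to artemisinin (0.29 uM) and vehicle wells.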
# [5] = qHTS profiling for inhibitors of Plasmodium falciparum (DD2) proliferation (AID 743323; call rule not given here); conditions: lower = more inhibition; at 28.7 µM (top of the series) unless noted
# Procedure, shortened: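 Parasite DNA quantified by SYBR Green fluorescence (ex 485, em 535 nm) after saponin/Triton lysis and overnight dark incubation. Cultures: 0.3% parasitemia, 2.5% hematocrit, 72 h, 37 C; data scaled between DMSO and 0.29 uM artemisinin.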
# [6] = qHTS profiling for inhibitors of Plasmodium falciparum (HB3) proliferation (AID 743324); conditions: Plasmodium falciparum HB3 blood-stage proliferation; at 28.7 µM (top of the series) unless noted;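 also: 100% = DMSO vehicle wells and 0% = artemisinin-treated control wells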
# Procedure, shortened: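 SYBR Green fluorescence (485 ex/535 em) of lysed cultures, incubated overnight at room temperature in the dark, quantifies parasite DNA. Infected erythrocytes at 0.3% parasitemia and 2.5% hematocrit were exposed 72 h; values normalized to DMSO and 0.29 uM artemisinin controls.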
compound,measurement,setting,value
O=C1O[C@H]([C@@H](O)CO)C(O)=C1O,max response,[1],-4.25% (inactive) and 24.7% (inactive)
same,max response,[2],-2.8% (inactive) and 5.16% (inactive)
same,Potency,[3],inactive
CCCc1c(OCCCCc2nn[nH]n2)ccc(C(C)=O)c1O,max response,[1],-10.5% (inactive)
same,max response,[2],-7.07% (inactive)
same,Potency,[3],inactive
CC1(C)[C@@H]2CC[C@@]1(C)C(=O)C2,max response,[1],-6.95% (inactive)
same,max response,[2],-3.96% (inactive)
same,Potency,[3],inactive
CN1[C@@H]2CC(OC(=O)[C@H](CO)c3ccccc3)C[C@H]1[C@@H]1O[C@@H]12 (stereo partly drawn),max response,[1],9.71% (inactive) and 1.92% (inactive)
CC(O)COc1ccccc1 (stereo not drawn),max response,[1],8.99% (inactive)
same,max response,[2],1.97% (inactive)
same,Potency,[3],inactive
O=c1[nH]c(=O)c2[nH]c(=O)[nH]c2[nH]1,max response,[1],19.7% (inactive) and 9.73% (inactive)
CCCCOC(=O)c1ccc(O)cc1,max response,[1],0.124% (inactive)
same,max response,[2],-12.8% (inactive) and -6.18% (inactive)
same,Potency,[3],inactive
Cc1c(O)cccc1C(=O)N[C@@H](CSc1ccccc1)[C@H](O)CN1C[C@H]2CCCC[C@H]2C[C@H]1C(=O)NC(C)(C)C,max response,[1],0.0084% (inactive)
same,Potency,[3],28.2 µM (active)
CC(=O)O[C@@]12CO[C@@H]1C[C@H](O)[C@@]1(C)C(=O)[C@H](O)C3=C(C)[C@@H](OC(=O)[C@H](O)[C@@H](NC(=O)OC(C)(C)C)c4ccccc4)C[C@@](O)([C@@H](OC(=O)c4ccccc4)[C@H]21)C3(C)C,Potency,[1],18.7 µM (active)
same,max response,[1],-16.9% (inactive)
same,remaining parasite growth % (stronger effect = lower value),[4],7.64% and -0.123%
same,"activity, percent of control",[5],14.2% and 11.9%
same,"remaining proliferation (% of control), lower = more inhibition",[6],0.549% and 1.1%
NCCNCCNCCN,max response,[1],-8.14% (inactive)
same,max response,[2],-5.67% (inactive)
same,Potency,[3],inactive
Nc1ccc(S(=O)(=O)NC(=O)c2ccccc2)cc1,max response,[1],7.19% (inactive)
O=C1NS(=O)(=O)c2ccccc21,max response,[1],5.05% (inactive)
same,max response,[2],0.942% (inactive)
same,Potency,[3],inactive
Nc1ccc(S(=O)(=O)Nc2nccs2)cc1,max response,[1],3.15% (inactive)
same,max response,[2],-1.59% (inactive)
same,Potency,[3],inactive
O=C1Nc2ccc(Cl)cc2[C@@](C#CC2CC2)(C(F)(F)F)O1,max response,[1],-21.2% (inactive)
same,remaining parasite growth % (stronger effect = lower value),[4],6.68% [at 57.5 µM]
same,"activity, percent of control",[5],22.7% [at 57.5 µM]
same,"remaining proliferation (% of control), lower = more inhibition",[6],11.8% [at 57.5 µM]
O=C1c2c(O)cccc2Cc2cccc(O)c21,max response,[1],12% (inactive)
same,max response,[2],-1.66% (inactive)
same,Potency,[3],inactive
CC1(C)OC(=O)NC1=O,max response,[1],2.42% (inactive)
O=S(=O)(O)NC1CCCCC1,max response,[1],-6.77% (inactive)
same,max response,[2],-0.923% (inactive)
same,Potency,[3],inactive
Oc1cccc(O)c1,max response,[1],-1.48% (inactive)
same,max response,[2],11.8% (inactive)
same,Potency,[3],inactive
CCOC(=O)c1ccc(O)cc1,max response,[1],10.3% (inactive)
same,max response,[2],-3.62% (inactive)
same,Potency,[3],inactive
c1ccc2c(CC3=NCCN3)cccc2c1,max response,[1],1.75% (inactive) and 3.04% (inactive) and -11% (inactive)
NCCNCCNCCNCCN,max response,[1],-2.7% (inactive)
same,max response,[2],-15.2% (inactive) and 3.69% (inactive)
same,Potency,[3],inactive
CN(C)CCCN1c2ccccc2CCc2ccccc21,Potency,[3],inactive
CC12CCC(CC1)C(C)(C)O2,max response,[1],7.91% (inactive)
same,max response,[2],4.94% (inactive)
same,Potency,[3],inactive
CCCCN(CCCC)CC(O)c1cc(Cl)cc2c1-c1ccc(Cl)cc1/C2=C/c1ccc(Cl)cc1 (stereo not drawn),remaining parasite growth % (stronger effect = lower value),[4],0.77%
same,"activity, percent of control",[5],1.35%
same,"remaining proliferation (% of control), lower = more inhibition",[6],1.36%
CC(O)CN(CCN(CC(C)O)CC(C)O)CC(C)O (stereo not drawn),max response,[1],3.97% (inactive)
same,max response,[2],-9.37% (inactive)
same,Potency,[3],inactive
O=C(O)COc1nn(Cc2ccccc2)c2ccccc12,max response,[1],49.6% (inactive)
Nc1nc2c(ncn2CCC(CO)CO)c(=O)[nH]1,max response,[1],-1.67% (inactive)
CCCCCCCCCCCCOS(=O)(=O)O,max response,[1],14.3% (inactive)
same,max response,[2],-2.66% (inactive) [middle of 4 runs]
same,Potency,[3],inactive
NC(=O)c1ncn([C@@H]2O[C@H](CO)[C@@H](O)[C@H]2O)c1N,max response,[1],-0.312% (inactive) and 4.68% (inactive)
same,remaining parasite growth % (stronger effect = lower value),[4],104%
same,"activity, percent of control",[5],121%
